Inhibition data for six compounds are collected here from ChEMBL document CHEMBL1961873, “Compounds: GSK PKIS; Assays: Nanosyn kinase panel” (2012).

Each structure is given as a SMILES string.

The target of test [1] is T1, Serine/threonine-protein kinase TBK1 (Homo sapiens) (UniProt Q9UHD2).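 Further: values are mean inhibition of TBK1, screened as part of the GSK published kinase inhibitor set.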
T1 sequence (whole entry): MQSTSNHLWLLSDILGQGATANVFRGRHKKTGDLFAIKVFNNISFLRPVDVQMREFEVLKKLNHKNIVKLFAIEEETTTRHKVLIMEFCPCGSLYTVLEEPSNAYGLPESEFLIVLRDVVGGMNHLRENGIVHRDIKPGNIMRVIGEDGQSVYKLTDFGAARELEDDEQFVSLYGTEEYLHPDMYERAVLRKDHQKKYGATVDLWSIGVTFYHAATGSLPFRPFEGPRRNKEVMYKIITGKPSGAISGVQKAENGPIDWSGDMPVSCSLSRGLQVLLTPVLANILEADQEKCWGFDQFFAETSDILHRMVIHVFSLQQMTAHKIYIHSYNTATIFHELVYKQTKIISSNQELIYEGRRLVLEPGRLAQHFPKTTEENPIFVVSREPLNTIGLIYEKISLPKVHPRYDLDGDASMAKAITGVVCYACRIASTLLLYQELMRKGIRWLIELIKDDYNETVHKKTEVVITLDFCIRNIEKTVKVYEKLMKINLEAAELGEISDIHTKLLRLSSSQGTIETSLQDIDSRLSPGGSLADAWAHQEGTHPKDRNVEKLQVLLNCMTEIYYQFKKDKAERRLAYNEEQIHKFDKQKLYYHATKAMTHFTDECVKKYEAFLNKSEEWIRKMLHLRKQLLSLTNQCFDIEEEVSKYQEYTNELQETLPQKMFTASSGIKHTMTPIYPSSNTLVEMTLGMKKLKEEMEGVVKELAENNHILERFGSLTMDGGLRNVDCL
The settings on record: at 1 µM.

Test [2] has as its target T2, Testis-specific serine/threonine-protein kinase 1 (Homo sapiens) (UniProt Q9BXA7).
T2 sequence (whole entry): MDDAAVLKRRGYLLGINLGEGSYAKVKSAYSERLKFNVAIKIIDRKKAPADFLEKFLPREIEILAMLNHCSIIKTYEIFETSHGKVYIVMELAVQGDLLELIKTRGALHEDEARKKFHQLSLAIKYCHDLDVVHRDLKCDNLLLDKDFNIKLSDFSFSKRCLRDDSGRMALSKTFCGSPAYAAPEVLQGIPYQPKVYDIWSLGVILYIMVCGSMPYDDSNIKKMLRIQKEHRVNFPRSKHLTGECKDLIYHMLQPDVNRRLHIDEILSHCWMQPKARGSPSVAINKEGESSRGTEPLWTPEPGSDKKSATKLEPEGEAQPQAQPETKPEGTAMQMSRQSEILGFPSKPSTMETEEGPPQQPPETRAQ
The settings on record: at 0.1 µM.

In test [3] the target is T2, Testis-specific serine/threonine-protein kinase 1 (Homo sapiens). The settings on record: at 1 µM.
The target in test [4] is T3, Testis-specific serine/threonine-protein kinase 2 (Homo sapiens) (UniProt Q96PF2).
T3 sequence (whole entry): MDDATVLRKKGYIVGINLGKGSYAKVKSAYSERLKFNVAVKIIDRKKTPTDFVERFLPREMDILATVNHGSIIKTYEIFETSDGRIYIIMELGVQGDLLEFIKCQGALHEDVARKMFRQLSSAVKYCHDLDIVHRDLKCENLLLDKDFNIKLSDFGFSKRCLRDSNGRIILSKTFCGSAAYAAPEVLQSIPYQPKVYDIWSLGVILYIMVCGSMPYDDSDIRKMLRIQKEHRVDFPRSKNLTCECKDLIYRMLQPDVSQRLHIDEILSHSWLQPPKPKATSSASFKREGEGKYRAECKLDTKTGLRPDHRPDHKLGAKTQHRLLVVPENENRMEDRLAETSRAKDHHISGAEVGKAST
The settings on record: at 0.1 µM.

Test [5] concerns the target T3, Testis-specific serine/threonine-protein kinase 2 (Homo sapiens). To be noted: at 1 µM.
Test [6] addresses Casein kinase I isoform alpha (Homo sapiens) (UniProt P48729). The settings on record: at 0.1 µM.
The target is the same in test [7]. To be noted: at 1 µM.
In test [8] the target is Casein kinase I isoform gamma-1 (Homo sapiens) (UniProt Q9HCP0). To be noted: at 0.1 µM.
Test [9] has the same target. The settings on record: at 1 µM.
The target in test [10] is Casein kinase I isoform gamma-2 (Homo sapiens) (UniProt P78368). The settings on record: at 0.1 µM.
The target is the same in test [11]. To be noted: at 1 µM.
Test [12] addresses Casein kinase I isoform gamma-3 (Homo sapiens) (UniProt Q9Y6M4). To be noted: at 0.1 µM.
Test [13] shares this target. The settings on record: at 1 µM.
In test [14] the target is Cyclin-dependent kinase 1 (Homo sapiens) (UniProt P06493). The settings on record: at 0.1 µM.
The target is the same in test [15]. The settings on record: at 1 µM.
In test [16] the target is Cyclin-dependent kinase 2 (Homo sapiens) (UniProt P24941). To be noted: at 0.1 µM.
Test [17] has the same target. The settings on record: at 1 µM.
For test [18] the target is unchanged. The settings on record: at 0.1 µM. This is another data set of the same source.
For test [19] the target is unchanged. The settings on record: at 1 µM. The source holds these as a separate data set.
Test [20] deals with CDK3/Cyclin E (Homo sapiens) (UniProt P24864+Q00526). The settings on record: at 0.1 µM.

The term inhibition denotes the relative decrease from the control value, in per cent.

Casein kinase I isoform gamma-3 (Homo sapiens), sequence (Q9Y6M4 whole entry, looked up, canonical isoform): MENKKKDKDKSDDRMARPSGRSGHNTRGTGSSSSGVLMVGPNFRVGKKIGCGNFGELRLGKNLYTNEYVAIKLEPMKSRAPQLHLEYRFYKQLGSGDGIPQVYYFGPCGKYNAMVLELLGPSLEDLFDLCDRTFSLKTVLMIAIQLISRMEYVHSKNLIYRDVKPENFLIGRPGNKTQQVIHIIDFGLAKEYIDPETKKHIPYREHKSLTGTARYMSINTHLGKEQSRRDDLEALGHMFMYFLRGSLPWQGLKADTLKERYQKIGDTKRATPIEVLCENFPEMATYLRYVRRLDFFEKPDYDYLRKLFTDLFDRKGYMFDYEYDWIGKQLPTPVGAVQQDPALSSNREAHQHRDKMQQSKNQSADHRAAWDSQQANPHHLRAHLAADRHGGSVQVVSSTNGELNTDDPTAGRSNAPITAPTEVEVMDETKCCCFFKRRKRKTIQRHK
Casein kinase I isoform gamma-1 (Homo sapiens), sequence (Q9HCP0 whole entry, looked up, canonical isoform): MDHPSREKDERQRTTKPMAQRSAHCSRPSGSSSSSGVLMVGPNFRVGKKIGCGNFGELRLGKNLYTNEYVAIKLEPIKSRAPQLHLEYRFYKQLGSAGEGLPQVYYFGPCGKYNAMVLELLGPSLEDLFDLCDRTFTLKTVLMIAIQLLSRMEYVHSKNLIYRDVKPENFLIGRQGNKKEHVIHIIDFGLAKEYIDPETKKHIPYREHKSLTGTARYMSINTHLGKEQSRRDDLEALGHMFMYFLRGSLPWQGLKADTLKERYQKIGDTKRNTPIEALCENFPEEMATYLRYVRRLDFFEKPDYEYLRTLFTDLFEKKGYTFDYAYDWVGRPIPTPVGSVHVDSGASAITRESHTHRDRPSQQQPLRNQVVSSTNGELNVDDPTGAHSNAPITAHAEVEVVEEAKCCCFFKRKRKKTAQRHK
Casein kinase I isoform alpha (Homo sapiens), sequence (P48729 2-337 limits assumed): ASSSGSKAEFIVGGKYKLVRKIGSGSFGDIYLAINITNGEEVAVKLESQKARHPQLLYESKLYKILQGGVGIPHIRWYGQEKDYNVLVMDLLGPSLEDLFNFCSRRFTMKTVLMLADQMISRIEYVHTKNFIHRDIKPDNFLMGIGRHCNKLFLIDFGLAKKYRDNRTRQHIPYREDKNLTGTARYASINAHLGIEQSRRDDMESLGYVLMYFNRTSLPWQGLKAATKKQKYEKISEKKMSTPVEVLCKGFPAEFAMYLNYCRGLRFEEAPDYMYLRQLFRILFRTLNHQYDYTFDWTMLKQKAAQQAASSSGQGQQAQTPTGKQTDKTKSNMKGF
Casein kinase I isoform gamma-2 (Homo sapiens), sequence (P78368 whole entry, looked up, canonical isoform): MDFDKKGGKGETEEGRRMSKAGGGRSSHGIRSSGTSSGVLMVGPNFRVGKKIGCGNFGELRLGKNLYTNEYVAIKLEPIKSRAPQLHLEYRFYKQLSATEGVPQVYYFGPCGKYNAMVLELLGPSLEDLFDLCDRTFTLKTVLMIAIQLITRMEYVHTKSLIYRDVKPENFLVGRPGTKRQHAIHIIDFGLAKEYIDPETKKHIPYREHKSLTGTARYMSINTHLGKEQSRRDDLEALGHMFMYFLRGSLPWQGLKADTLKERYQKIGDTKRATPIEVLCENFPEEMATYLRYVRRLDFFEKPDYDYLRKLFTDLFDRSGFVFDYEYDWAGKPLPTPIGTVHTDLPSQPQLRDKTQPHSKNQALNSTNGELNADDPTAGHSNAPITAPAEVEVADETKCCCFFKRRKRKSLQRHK
CDK3/Cyclin E (Homo sapiens), sequence (P24864 whole entry, looked up): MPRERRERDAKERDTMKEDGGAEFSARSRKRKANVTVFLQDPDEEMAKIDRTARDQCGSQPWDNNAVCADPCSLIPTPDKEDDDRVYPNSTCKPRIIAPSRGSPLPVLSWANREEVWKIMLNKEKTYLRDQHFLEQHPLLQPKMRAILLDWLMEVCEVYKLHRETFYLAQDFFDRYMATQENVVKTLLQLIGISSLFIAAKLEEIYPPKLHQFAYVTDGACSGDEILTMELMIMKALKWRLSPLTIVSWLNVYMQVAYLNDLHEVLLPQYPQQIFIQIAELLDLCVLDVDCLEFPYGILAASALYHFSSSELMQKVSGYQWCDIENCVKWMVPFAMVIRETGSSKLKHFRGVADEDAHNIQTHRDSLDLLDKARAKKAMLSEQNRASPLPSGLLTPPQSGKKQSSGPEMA
CDK3/Cyclin E (Homo sapiens), sequence (Q00526 whole entry, looked up): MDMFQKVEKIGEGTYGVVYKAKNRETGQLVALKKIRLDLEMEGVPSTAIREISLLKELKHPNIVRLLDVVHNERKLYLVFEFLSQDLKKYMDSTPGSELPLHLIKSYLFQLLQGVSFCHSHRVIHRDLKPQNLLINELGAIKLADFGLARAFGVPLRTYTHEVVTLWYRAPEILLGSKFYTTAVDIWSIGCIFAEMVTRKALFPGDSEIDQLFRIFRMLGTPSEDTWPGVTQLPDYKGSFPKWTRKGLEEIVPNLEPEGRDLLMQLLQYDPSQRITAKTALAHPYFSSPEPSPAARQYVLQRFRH
Cyclin-dependent kinase 1 (Homo sapiens), sequence (P06493 whole entry, looked up): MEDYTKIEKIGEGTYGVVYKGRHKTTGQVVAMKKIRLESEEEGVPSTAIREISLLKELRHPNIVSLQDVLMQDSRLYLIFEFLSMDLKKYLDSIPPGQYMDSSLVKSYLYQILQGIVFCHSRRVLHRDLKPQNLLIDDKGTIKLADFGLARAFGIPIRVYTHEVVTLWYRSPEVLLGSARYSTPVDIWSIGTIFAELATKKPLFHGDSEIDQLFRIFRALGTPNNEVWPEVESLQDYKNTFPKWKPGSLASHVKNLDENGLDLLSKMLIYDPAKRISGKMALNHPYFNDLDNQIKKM

Consider `Nc1ncnc2occ(-c3ccc(NC(=O)Nc4cccc(C(F)(F)F)c4)cc3)c12`, for which the inhibition in test [1] was determined as 4.59%; in test [2], 4.54%; in test [3], 4.9%; in [4] it was 1.47%; in test [5] it was 2.55%; in test [6] it was 3.35%. Further, the inhibition came to 5.6% in test [7]; 5.08% in test [8]; 10.1% in [9]; 4.03% in test [10]; 7.31% in test [11]; 3.11% in test [12]. The inhibition in test [13] was 10.3%; in test [14], -0.24%; in [15], 4.91%; in test [16], 2.4%; in test [17], 8.86%; in test [18], 4.68%. The inhibition in test [19] came out at 10.8%; in test [20] it was 2.04%.

Consider `CCn1c(-c2nonc2N)nc2c(N3CCCC3)nccc21`, for which the inhibition in test [1] was 2.54%; in [2], 0.01%; in test [3], -0.07%; in test [4] it was -0.87%; in [5], 0.44%; in test [6], -0.35%. Also, the inhibition in test [7] is 0.23%; in test [8], -0.72%; in test [9], -0.83%; in test [10], -0.88%; in [11], -0.7%; in test [12], -0.94%. Also, the inhibition in test [13] is -0.62%; in test [14], 0.79%; in test [15] it was 2.89%; in test [16] it was 1%; in test [18], 0.81%; in [19] it was 5.24%. The inhibition in [20] stood at 0.91%.

With `[O-][S+]1CCN(Cc2ccc(-c3ccc4ncnc(Nc5ccc(OCc6ccccc6)c(F)c5)c4c3)o2)CC1`, the inhibition in test [1] is 2.87%; in test [2] it was 1.77%; in test [3] it was 0.49%; in [4], 0.63%; in test [5], -1.37%; in [6], 2.43%. The inhibition in test [7] was found to be 4.39%; in test [8], 2.09%; in test [9], 3.44%; in test [10], 1.93%; in test [11], 3.2%; in test [12], 1.87%. The inhibition in test [13] is 3.97%; in test [14], 0.66%; in test [15], 0.48%; in [16], 1.07%; in [17], -1.12%; in test [18] it was 1.88%. The inhibition in test [19] turned out to be 2.86%; in test [20], 5.36%.

As for `O=C1NC(=O)C(c2ccccc2Cl)=C1Nc1cccc(O)c1`, the inhibition in [1] is 6.91%; in test [2] it was 1.56%; in test [3], 1.53%; in test [4], 1.05%; in [5], -1.27%; in test [6], 4.13%. Also, the inhibition stood at 2.81% in test [7]; 2.54% in [8]; 3.11% in [9]; 1.14% in test [10]; 2.79% in test [11]; 0.98% in test [12]. Also, the inhibition in test [13] came out at 1.47%; in [14], 2.95%; in test [15], 21%; in test [16], 3.51%; in test [17], 20.6%; in test [18], 3.32%. Further, the figures for the inhibition in test [19] and in [20] were 18.7% and 2.37%, respectively.

Consider `Cc1nn(C)c2cc(N(C)c3ccnc(Nc4cccc(S(N)(=O)=O)c4)n3)ccc12`, for which the inhibition was determined as 10.3% in test [1]; 3.95% in test [2]; 5.39% in test [3]; 1.61% in test [4]; 2.71% in test [5]; 0.9% in [6]. The inhibition in test [7] amounted to 0.72%; in test [8] it was 2.37%; in test [9], 2.59%; in [10], 1.72%; in test [11], 2.93%; in [12] it was 0.54%. For the same compound, the inhibition in test [13] is 3.06%; in [14] it was 0.25%; in test [15] it was 5.8%; in [16], -0.61%; in [17], 2.33%; in test [18], 2.2%. Moreover, the inhibition in test [19] is 8.5%; in test [20], 1.91%.

As for `CCn1c(-c2nonc2N)nc2cncc(C(=O)N3CC[C@H](N)C3)c21`, the inhibition in test [1] worked out at 19.7%; in test [2] it was 7.36%; in test [3], 18.9%; in [4], 3.56%; in [5] it was 5.01%; in test [8] it was 3.59%. The inhibition in test [9] was found to be 4.35%; in test [10] it was 3.12%; in [11], 3.73%; in test [12], 2.49%; in test [13], 2.9%; in [14] it was 0.41%. Also, the inhibition in [16] is 2.14%; in [17], -1.11%; in [18], 2.3%; in [19], 5.5%; in test [20], 5.34%.
